Experimental findings from PubChem BioAssay (NCATS) are described below.

Molecules are shown by their SMILES. “And” between values parts separate entries of the source, which are not always exact repeats. Identical values can stand only once. Records with an inconclusive call do not appear. The source made the active and inactive calls. Unless noted, calls come from the whole dose curve; as a rule, active = well fitted curve in the direction sought with a large enough effect; inconclusive = small, poorly fitted or top-dose-only effect, or another doubt; inactive = no such curve, though single readings can be large; an effect the other way counts as inactive or inconclusive.

Test [1] in a line: qHTS drug screen for cell cycle checkpoint inhibitors in PARPi-resistant BRCA-mutant ovarian cancer cell lines. (AID 1963452; calls by dose curve; note: potency is the fitted concentration of half-maximal effect). The following applies: PEO1/OlaR viability, CellTiter-Glo luminescence, 96 h; for Z-AUC: stronger effect = lower value. Put shortly: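 PEO1, PEO4 and PEO1/OlaR ovarian cancer cells, 600 per well, exposed 96 h at 37C to a dilution series. Viability read by CellTiter-Glo luminescence, normalized to DMSO and empty wells; activity summarized as Z-AUC.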
In general terms: qHTS replaces the single test concentration by a dilution series.

Test [2] addresses Cytochrome P450 3A4 (Homo sapiens) (UniProt P08684). The test can be described thus: qHTS for inhibitors of CYP3A4 against the NCATS DSHEA and TCM libraries (AID 1919971).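 Note: % is set by controls: 0 for no effect and ±100 for the full control effect; inhibition lowers luminescence from luciferin made by CYP3A4.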 Summed up: (§1)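 Concentration-response screening with isoform-matched pro-luciferin substrates. The CYP reaction was initiated by NADPH regenerating solution and ran 30-45 min in darkness at room temperature.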

The target in test [3] is Cytochrome P450 2D6 (Homo sapiens) (UniProt P10635). The test can be described thus: qHTS for inhibitors of CYP2D6 against the NCATS DSHEA and TCM libraries (AID 1919972). Note: % is set by controls: 0 for no effect and ±100 for the full control effect. Summed up: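 CYP2D6 enzyme with pro-luciferin substrate in manufacturer buffer (typically 100 mM KPO4), preincubated 15 min RT with substances (most at 19.5 nM upward); NADPH regeneration system (1x) started 30–45 min RT reaction; P450-Glo luminescence read after 30 min; quinidine as intraplate control.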
Cytochrome P450 2D6 (Homo sapiens), sequence (P10635 whole entry, looked up): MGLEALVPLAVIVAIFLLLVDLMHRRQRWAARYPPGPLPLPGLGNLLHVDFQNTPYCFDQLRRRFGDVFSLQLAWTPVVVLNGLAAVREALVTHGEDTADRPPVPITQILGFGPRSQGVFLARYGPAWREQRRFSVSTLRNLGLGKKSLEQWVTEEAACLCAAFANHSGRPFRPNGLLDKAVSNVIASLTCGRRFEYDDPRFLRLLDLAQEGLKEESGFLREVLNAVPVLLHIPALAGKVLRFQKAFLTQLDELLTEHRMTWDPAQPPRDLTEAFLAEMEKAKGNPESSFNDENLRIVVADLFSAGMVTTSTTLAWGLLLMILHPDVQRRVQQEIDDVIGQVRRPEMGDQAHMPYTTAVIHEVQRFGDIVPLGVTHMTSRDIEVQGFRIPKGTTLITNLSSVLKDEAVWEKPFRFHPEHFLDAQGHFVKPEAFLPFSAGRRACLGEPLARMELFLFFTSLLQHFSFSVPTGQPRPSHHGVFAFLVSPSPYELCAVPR

The target in test [4] is Cytochrome P450 2C9 (Homo sapiens) (UniProt P11712). The test can be described thus: qHTS for inhibitors of CYP2C9 against the NCATS DSHEA and TCM libraries (AID 1919973).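 Note: luminogenic pro-luciferin CYP2C9 substrate turned into luciferin with NADPH regeneration; % is set by controls: 0 for no effect and ±100 for the full control effect.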 Summed up:
as §1

The target in test [5] is Cytochrome P450 2C19 (Homo sapiens) (UniProt P33261). As to the kind of experiment: qHTS for inhibitors of CYP2C19 against the NCATS DSHEA and TCM libraries (AID 1919974).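 Note: luminescence from luciferin released by CYP2C19 oxidation of a pro-luciferin substrate; % is set by controls: 0 for no effect and ±100 for the full control effect.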 Summed up:
as §1

Test [6] is described as follows: KB-3-1 P-gp reporter qHTS against the NCATS DSHEA and TCM libraries (AID 1919975). Note: 0% is about no effect. Put shortly: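 72 h exposure of KB-3-1 cells (DMEM, 10% FBS) to DSHEA/TCM samples, concentration-response; cell viability measured as CellTiter-Glo luminescence after 30 min at room temperature.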
In test [7] the target is Cytochrome P450 1A2 (Homo sapiens) (UniProt P05177). As to the kind of experiment: qHTS for inhibitors of CYPIA2 against the NCATS DSHEA and TCM libraries (AID 1919976).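 Note: light from luciferin formed by CYP1A2 from a pro-luciferin substrate; % is set by controls: 0 for no effect and ±100 for the full control effect.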 Summed up: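 Enzyme and pro-luciferin substrate, or substrate alone as no-enzyme background, are pre-incubated with test samples for 15 min at room temperature. NADPH regeneration system (1x final) initiates a 30-45 min dark reaction; luciferase detection reagent follows before luminescence reading.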
Cytochrome P450 1A2 (Homo sapiens), sequence (P05177 whole entry, looked up): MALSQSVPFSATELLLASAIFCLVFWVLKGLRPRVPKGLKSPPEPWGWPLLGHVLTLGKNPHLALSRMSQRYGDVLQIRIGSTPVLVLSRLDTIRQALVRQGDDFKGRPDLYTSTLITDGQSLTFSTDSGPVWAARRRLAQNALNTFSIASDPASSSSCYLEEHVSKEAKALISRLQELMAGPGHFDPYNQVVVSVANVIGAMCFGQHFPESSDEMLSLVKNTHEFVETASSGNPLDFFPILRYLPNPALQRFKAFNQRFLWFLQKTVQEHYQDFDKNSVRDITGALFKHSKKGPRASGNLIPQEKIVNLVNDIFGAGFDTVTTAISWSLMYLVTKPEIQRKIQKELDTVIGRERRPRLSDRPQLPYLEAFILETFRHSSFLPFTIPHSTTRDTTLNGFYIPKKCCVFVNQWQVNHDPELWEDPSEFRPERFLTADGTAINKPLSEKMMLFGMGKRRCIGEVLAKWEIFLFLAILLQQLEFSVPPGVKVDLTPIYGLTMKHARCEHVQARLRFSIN

Test [8] in a line: qHTS Counterscreen for compound interference against the NCATS DSHEA and TCM libraries (AID 1919978). Note: % of control where 0% means no effect. The following applies: firefly luciferase detection reagent interference, luminescence. Put shortly: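 Read-out is luminescence after 30 min at RT with luciferin detection reagent. Before that, compounds (19.5 nM to 39.8 uM final) sat 15 min at RT with 1 uM D-luciferin or 100 mM potassium phosphate buffer. PTC124 served as intraplate control.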

The nature of test [9]: Dual reporter qHTS for agonist of Pregnane X Receptor (hPXR) against the NCATS DSHEA and TCM libraries: Fluorescence readout (AID 1920058). Note: 0% is about no effect. Put shortly: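 Cells were plated at 2000 per well and allowed to attach for 5 h. Test substances were pinned in and incubated roughly 24 h. CellTiter-Fluor was then added and fluorescence measured after 1 h.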
In test [10] the target is Nuclear receptor subfamily 1 group I member 2 (Homo sapiens) (UniProt O75469). As to the kind of experiment: Dual reporter qHTS for agonist of Pregnane X Receptor (hPXR) against the NCATS DSHEA and TCM libraries: Luminescence readout (AID 1920059). Note: 0% is about no effect. Put shortly: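 hPXR-Luc HepG2 cells, 2000/well in 5% charcoal-stripped FBS medium, attached 5 h, then exposed 24 h at 37C to compounds. Viability by CellTiter-Fluor, then luciferase luminescence with ONE-Glo.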
Nuclear receptor subfamily 1 group I member 2 (Homo sapiens), sequence (O75469 whole entry, looked up): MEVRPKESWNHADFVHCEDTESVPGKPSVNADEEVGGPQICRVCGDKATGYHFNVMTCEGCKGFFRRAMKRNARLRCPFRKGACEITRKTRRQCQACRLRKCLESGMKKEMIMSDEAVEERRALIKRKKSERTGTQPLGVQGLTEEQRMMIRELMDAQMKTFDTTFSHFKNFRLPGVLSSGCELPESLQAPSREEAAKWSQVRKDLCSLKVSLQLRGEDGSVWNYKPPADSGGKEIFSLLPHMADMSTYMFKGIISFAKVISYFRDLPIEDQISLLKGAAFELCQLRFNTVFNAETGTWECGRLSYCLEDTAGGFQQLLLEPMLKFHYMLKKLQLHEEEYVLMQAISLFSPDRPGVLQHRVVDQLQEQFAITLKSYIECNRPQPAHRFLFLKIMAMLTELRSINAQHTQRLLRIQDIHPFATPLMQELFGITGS

The target is the same in test [11]. The test can be described thus: Dual reporter qHTS for antagonist of Pregnane X Receptor (hPXR) against the NCATS DSHEA and TCM libraries: Luminescence Readout (AID 1920060).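 Note: HepG2 cells carrying hPXR luciferase reporter stimulated with rifampicin at 2 µM; 0% is about no effect.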 Summed up:
(§2)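 HepG2 hPXR-Luc, 2000 cells/well, charcoal-stripped FBS medium; 5 h attach; RIF 2 uM final; 24 h 37C/5% CO2; CellTiter-Fluor 1 h, fluor 405/540; ONE-Glo 30 min RT, lum.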

Test [12] can be described thus: Dual reporter qHTS for antagonist of Pregnane X Receptor (hPXR) against the NCATS DSHEA and TCM libraries: Fluorescence Readout (AID 1920061). Note: 0% is about no effect. Summed up: as §2
A short description of test [13]: qHTS profiling for inhibitors of Plasmodium falciparum proliferation (AID 504749). Note: potency is the fitted concentration of half-maximal effect; nearly all actives have a fitted effect of over 60% in size. The settings on record: P. falciparum in erythrocytes, SYBR Green DNA, 72 h. Summed up: (§3)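 Each compound contacts P. falciparum-infected red blood cells for 72 h at 37 C; lysis buffer (Tris, EDTA, saponin, Triton X, SYBR Green I) is added and fluorescence measured next morning; values normalized to controls.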

The test system of another test is 3D7. The test is described as above. The following applies: P. falciparum in erythrocytes, SYBR Green DNA, 72 h; series mostly up to 28.7 µM. Summed up:
as §3

Another test relates to 7G8. Described as above. The following applies: P. falciparum in erythrocytes, SYBR Green DNA, 72 h; series mostly up to 28.7 µM. Put shortly:
as §3

A further test relates to AA1029. The description is as above. The settings on record: P. falciparum in erythrocytes, SYBR Green DNA, 72 h; series mostly up to 28.7 µM. Summed up: as §3
In another test the test system is AS120. Described as above. The following applies: P. falciparum in erythrocytes, SYBR Green DNA, 72 h; series mostly up to 28.7 µM. Put shortly: as §3
For another test, the system named is ATS189. The description is as above. The following applies: P. falciparum in erythrocytes, SYBR Green DNA, 72 h; series mostly up to 28.7 µM. Put shortly: as §3
Another test concerns ATS95. Described as above. The following applies: P. falciparum in erythrocytes, SYBR Green DNA, 72 h. Put shortly:
as §3

The mark [14] stands for this setting: measured here: PEO1 parental Z-AUC.

Cytochrome P450 2C9 (Homo sapiens), sequence (P11712 whole entry, looked up): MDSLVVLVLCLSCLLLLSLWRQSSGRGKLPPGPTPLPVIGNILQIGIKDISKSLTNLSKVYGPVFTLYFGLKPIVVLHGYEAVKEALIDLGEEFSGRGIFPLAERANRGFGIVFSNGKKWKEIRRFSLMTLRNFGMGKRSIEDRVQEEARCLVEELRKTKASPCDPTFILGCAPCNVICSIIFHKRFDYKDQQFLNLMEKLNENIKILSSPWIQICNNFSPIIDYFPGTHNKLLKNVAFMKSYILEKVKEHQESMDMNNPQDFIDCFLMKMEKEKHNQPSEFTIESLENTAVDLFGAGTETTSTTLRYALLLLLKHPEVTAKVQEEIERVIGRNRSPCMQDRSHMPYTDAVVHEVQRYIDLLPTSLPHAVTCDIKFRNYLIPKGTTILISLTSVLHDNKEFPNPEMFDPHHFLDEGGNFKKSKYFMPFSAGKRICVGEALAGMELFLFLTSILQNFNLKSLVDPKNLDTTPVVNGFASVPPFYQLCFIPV
Cytochrome P450 2C19 (Homo sapiens), sequence (P33261 whole entry, looked up): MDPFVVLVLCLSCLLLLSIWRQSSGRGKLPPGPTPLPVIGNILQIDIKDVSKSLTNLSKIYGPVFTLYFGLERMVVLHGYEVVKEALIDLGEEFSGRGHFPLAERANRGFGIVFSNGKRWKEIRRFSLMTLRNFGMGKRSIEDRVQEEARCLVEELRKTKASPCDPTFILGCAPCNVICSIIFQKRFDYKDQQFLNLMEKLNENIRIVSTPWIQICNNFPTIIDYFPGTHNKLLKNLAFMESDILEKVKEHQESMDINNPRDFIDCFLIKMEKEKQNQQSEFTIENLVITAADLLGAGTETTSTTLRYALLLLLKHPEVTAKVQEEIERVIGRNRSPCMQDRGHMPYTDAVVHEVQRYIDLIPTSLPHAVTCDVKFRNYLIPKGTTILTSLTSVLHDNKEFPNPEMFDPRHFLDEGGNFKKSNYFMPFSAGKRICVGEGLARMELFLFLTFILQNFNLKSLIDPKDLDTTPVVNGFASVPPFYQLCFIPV
Cytochrome P450 3A4 (Homo sapiens), sequence (P08684 whole entry, looked up, canonical isoform): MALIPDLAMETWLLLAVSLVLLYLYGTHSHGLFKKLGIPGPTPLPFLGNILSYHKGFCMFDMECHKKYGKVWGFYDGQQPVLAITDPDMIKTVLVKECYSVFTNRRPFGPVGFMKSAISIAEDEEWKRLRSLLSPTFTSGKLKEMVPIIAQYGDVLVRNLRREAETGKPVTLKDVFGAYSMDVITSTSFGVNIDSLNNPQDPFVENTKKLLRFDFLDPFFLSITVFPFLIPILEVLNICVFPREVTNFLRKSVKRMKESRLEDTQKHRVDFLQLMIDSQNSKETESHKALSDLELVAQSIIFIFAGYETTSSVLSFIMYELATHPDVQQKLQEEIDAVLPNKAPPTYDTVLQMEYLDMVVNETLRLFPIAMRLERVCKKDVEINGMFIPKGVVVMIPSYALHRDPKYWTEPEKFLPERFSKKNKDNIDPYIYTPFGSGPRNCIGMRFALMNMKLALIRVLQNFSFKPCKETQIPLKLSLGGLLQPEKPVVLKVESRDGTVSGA

For the compound `Cc1cc(F)c(C(=O)Nc2cccc(-c3nncn3C(C)C)n2)cc1-n1cnc(C2CC2)c1`, the Z-AUC was -0.535 (inactive) in test [1], -0.555 in [1] (setting [14]) and -0.37 in test [1] (measured here: PEO4 Z-AUC).

Regarding `Cc1nnc(C[C@@H]2C=C(c3ccc(Cl)cc3)c3ccccc3-n3c(C)nnc32)o1`, the Z-AUC was 0.965 (inactive) in test [1], 0.533 in [1] (setting [14]) and 0.589 in [1] (measured here: PEO4 Z-AUC).

As for `COc1ccc(CNc2nc(N(CCO)CCO)nc3c2ncn3C(C)C)cc1`, the Z-AUC in [1] was -0.772 (inactive); in test [1] (setting [14]) it was -0.866; in test [1] (measured here: PEO4 Z-AUC), -0.51.

As for `COc1cc(N2CCC(N3CCN(C)CC3)CC2)ccc1Nc1ncc(Cl)c(Nc2ccccc2P(C)(C)=O)n1`, the Potency in test [1] was 549 nM (active). In addition, the Z-AUC was -1.53 in test [1] (setting [14]) and -1.55 in test [1] (measured here: PEO4 Z-AUC).

Consider `CCCCCCCCCC(=O)O`, for which the call in [2], in test [3], in test [6], in [9], in [10] and in [11] was inactive. The call in test [12] was inactive. Further, the Potency result in [4], in test [5] and in test [7] was “inactive” each time. Besides, the max response in [8] is -0.481% (inactive).

For the compound `C[C@@H]1CN(CC(=O)N2CC(C)(C)c3ncc(Cc4ccc(F)cc4)cc32)[C@@H](CN2CCOC[C@H]2C)CN1`, the Z-AUC in [1] was 1.68 (inactive); in [1] (setting [14]), 0.908; in test [1] (measured here: PEO4 Z-AUC), 0.0229.

For `COC(=O)N1CC2(CC2)C[C@H](C(=O)NO)[C@H]1C(=O)N1CCN(c2ccccc2)CC1`, the Z-AUC in [1] was -0.244 (inactive); in [1] (setting [14]), -0.0786; in [1] (measured here: PEO4 Z-AUC), 0.341.

With `CN1C(=O)c2sccc2N(C)c2nc(Nc3ccc(S(N)(=O)=O)cc3)ncc21`, the Z-AUC is -1.71 (inactive) in [1], -0.96 in test [1] (setting [14]) and -1.18 in test [1] (measured here: PEO4 Z-AUC).

As for `FC(F)(F)c1ccc(CNc2ccc(Cc3c[nH]c4ncc(Cl)cc34)cn2)cn1`, the Z-AUC was 1.12 (inactive) in test [1], 1.06 in test [1] (setting [14]) and 1.21 in test [1] (measured here: PEO4 Z-AUC).

Regarding `Cc1nc(NC(=O)N2CCC[C@H]2C(N)=O)sc1-c1ccnc(C(C)(C)C(F)(F)F)c1`, the Z-AUC in test [1] is -0.211 (inactive) and -0.86 (inactive); in [1] (setting [14]), -0.228 and -0.204; in test [1] (measured here: PEO4 Z-AUC) it was -0.403 and -0.389.

In the case of `C=CCNC1=C2C[C@@H](C)C[C@H](OC)[C@H](O)[C@@H](C)/C=C(\C)[C@H](OC(N)=O)[C@@H](OC)/C=C\C=C(/C)C(=O)NC(=CC1=O)C2=O`, the Potency in [13] (parasite line A) is 1410 nM (active); in test [13] (parasite line B), 2240 nM (active); in the test with 3D7 it was 2240 nM (active); in the test with 7G8 it was 447 nM (active); with AA1029, 1410 nM (active); in the test with AS120, 1410 nM (active). Besides, the Potency in the test on ATS189 is 2240 nM (active); in the test with ATS95, 2000 nM (active).

Regarding `CC[C@@H](C)Nc1cc(C(=O)NC2CC3CC[C@@H](C2)N3c2ccc(C(=O)C3CC3)cn2)c(C)cc1C(N)=O` (some centres undefined), the Potency in [1] was 219 nM (active). In addition, the Z-AUC in [1] (setting [14]) was -1.88; in [1] (measured here: PEO4 Z-AUC) it was -1.25.
